From PubChem BioAssay (NCATS)
Inconclusive results are not listed. Values without a mark were called inactive. Calls come from the whole dose curve; as a rule, active = well fitted inhibition curve with a large enough effect; inconclusive = small, poorly fitted or top-dose-only effect; inactive = no such curve, though single readings can be large or run the other way.

experiment: Primary qHTS for inhibitors of La Crosse Virus (LACV) - induced cell death in SH-SY5Y cells (AID 1508616); settings: SH-SY5Y LACV cytopathicity rescue, ATP luminescence, 6 d; series mostly up to 4.29 µM; activity change: at the top concentration;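 note: top concentration of the series differs between compounds; 0% = infected DMSO wells and 100% = uninfected DMSO wells; higher means more rescue of cells from virus-induced death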
Source text: Assay Provider: Karin Peterson Ph.D.
National Institute of Allergy and Infection Diseases, National Institute of Health
La Crosse Virus (LACV) is a California serogroup mosquito-borne arbovirus, family Peribunyaviridae, which is an endemic pathogen in North America and can induce a rare, life-threatening neurological disease in children. LACV was first isolated in the early 1960s, from a summer "rural encephalitis" case in La Crosse, Wisconsin, USA. Since then, LACV encephalitis cases have been found in more than twenty states, with most cases in the Mississippi and Ohio River basins. The life cycle of LACV is maintained between the vector, the eastern tree-hole mosquito Aedes triseriatus, and vertebrate hosts including eastern gray squirrels (Sciurus carolinensis) and chipmunks (Tamiasstriatus grinseus). […] Most LACV infections in humans are asymptomatic or induce mild clinical symptoms of fever, headache, lethargy and vomiting. However, in some cases LACV can cause severe neuroinvasive disease, including encephalitis, meningitis, and meningoencephalitis, requiring hospitalization. To date, there is neither a licensed vaccine nor a Food and Drug Administration (FDA) approved antiviral therapy available to prevent or treat LACV encephalitis. The primary treatment for viral encephalitis is palliative care due to the lack of therapeutics. In the current study, we conducted a screen of 4,096 FDA approved and bioactive small molecules against LACV, by screening for rescue of LACV-induced cell death in SH-SY5Y cells.
LACV-induced cytopathicity assay
SEQUENCE No. (1,2, 3, etc.); […] (e.g., Cells, Incubation, Reagent, etc.); VALUE and DESCRIPTION.
1. Reagent; 2 uL; Cell solution.
3. Compounds; 23nL; Compound library
4. Reagent; 12 uL; LACV virus
6. Reagent; 24 uL; ATPLite (PerkinElmer)
7. Time; 5 min; Room temperature
8. Detection; Luminescence; View
NOTES (numbers refer to sequence above)
1. Seed 6000 SH-SY5Y cells (ATCC CRL-2266) in 2 microL/well media (DMEM/F12 10% FBS, 1x L-Glutamine, 1x Pyruvate, 1x NEAA, 1x Pen/Strep) in 384-well assay plates (tissue culture treated, white, solid bottom).
2. Incubate at 37 degrees C with 5% CO2 for 24 hr.
3. Dispense 23 nL/well compounds in DMSO via pin transfer.
4. Dispense 12 microL/well of LACV (LACV/human/1978) in media at 0.01 MOI.
5. Incubate at for 6 days at 37C 5% CO2
6. Dispense 24 microL/well of ATPLite 1step Luminescence assay system (PerkinElmer).
7. Incubate for 5 min at room temperature.
8. Read luminescence signal (Viewlux plate reader, PerkinElmer). Data was normalized with DMSO control wells containing LACV as 0%, and DMSO control wells without virus as 100%.

| SMILES | activity change |
| --- | --- |
| COc1cc(C[C@@H](C)N)c(OC)cc1Br | -9.41% [at 9.63 µM] |
| COc1ccc(OC)c(CC(C)N)c1 (stereo not given) | 8.63% [at 9.63 µM] |
| COP(=O)(OC)OC=C(Cl)Cl | 14.6% |
| COc1cc(N)c(Cl)cc1C(=O)NC1CN2CCC1CC2 (stereo not given) | 14.2% |
| CCNc1nc(Cl)nc(NCC)n1 | 8.72% |
| C[C@H](N)[C@H](O)c1ccc(O)c(O)c1 | 12.7% |
| O=C(NC(=O)c1c(F)cccc1F)Nc1cc(Cl)c(OC(F)(F)C(F)C(F)(F)F)cc1Cl (stereo not given) | 72.1% |
| CCN(CC)C(C)C(=O)c1ccccc1 (stereo not given) | 26.1% |
| O=C(CCCN1CCC(n2c(=O)[nH]c3ccccc32)CC1)c1ccc(F)cc1 | 7.3% |
| ClC1=C(Cl)C2(Cl)C(CBr)CC1(Cl)C2(Cl)Cl (stereo not given) | 8.97% |
| Cc1cccc(Cc2cnc[nH]2)c1C | -3.58% |
| CC1N=C(N)OC1c1ccccc1 (stereo not given) | 3.54% [at 8.54 µM] |
| CC(C)=CCN1CC[C@@]2(C)c3cc(O)ccc3C[C@@H]1[C@@H]2C | -15.7% [at 8.54 µM] |
| O=C(CBr)Nc1ccc(Cl)cc1C(=O)c1ccccc1F | 36.2% |
| CN1CCc2cc(Cl)c(O)cc2[C@H]2c3ccccc3CC[C@@H]21 | 12.5% |
| CN1[C@@H]2CC[C@H]1CC(OC(=O)c1cc(Cl)cc(Cl)c1)C2 (stereo not given in full) | -3.42% |
| Oc1ccc2[nH]cc(CCCCN3CC=C(c4ccccc4)CC3)c2c1 | -29% |
| CCC1(c2ccccc2)CCC(=O)NC1=O (stereo not given) | 9.23% |
| CN1C2CCC(C)(C)C1CC(OC(=O)C(O)(c1cccs1)c1cccs1)C2 (stereo not given) | 28.4% |
| CN1C(=O)CN=C(c2ccccc2)c2cc([N+](=O)[O-])ccc21 | -4.11% |

| SMILES | activity change |
| --- | --- |
| CCC(=O)C(CCN(C)C)(c1ccccc1)c1ccccc1 | -13.7% |
| CC(Cc1ccccc1)NCc1ccccc1Cl (stereo not given) | 13.1% |
| CN1C(=O)CN=C(c2ccccc2)c2cc(Cl)ccc21 | -15.2% |
| Nc1ccc(Cl)cc1C(=O)c1ccccc1F | 42.3% |
| ClCCCN1CCN(c2cccc(Cl)c2)CC1 | -5.81% |
| COc1cc(C[C@@H](C)N)c(OC)cc1C | 0.453% [at 9.63 µM] |
| Oc1ccc([C@H]2CNCc3c2ccc(O)c3O)cc1O | -8.89% |
| O=C(CCCCl)c1ccc(F)cc1 | 4.97% |
| O=C1NCN(c2ccccc2)C12CCN(CCCOc1ccc(F)cc1)CC2 | -20.9% |
| CNC(=O)NC(O)C(Cl)(Cl)Cl (stereo not given) | -0.582% |
| CC(C)C(Br)C(=O)NC(N)=O (stereo not given) | -2.58% |
| COc1cc(CC(C)N)cc2c1OCO2 (stereo not given) | -18% [at 9.63 µM] |
| CC(C(O)c1ccccc1)N(C)C/C=C/c1ccccc1 (stereo not given) | -0.165% |
| CCC(=O)OC1(c2ccccc2)CCN(C)CC1 | 7.29% [at 9.63 µM] |
| CCOC(=O)NC(C)(C)Cc1ccc(Cl)cc1 | -13.8% |
| CC(C)(O)C(Cl)(Cl)Cl | 4.71% |
| O=C(O)Cc1ccccc1 | -1.03% |
| CC1=C2[C@H]3OC(=O)[C@@H](C)[C@@H]3CC[C@@]2(C)C=CC1=O | -3.18% |
| Clc1ccc(CSC(Cn2ccnc2)c2ccc(Cl)cc2Cl)cc1 (stereo not given) | 30.4% |
| COc1ccc2c(C(=O)c3ccc(Cl)cc3)c(C)n(CC(=O)O)c2c1 | -1.12% |
